Composite z-score and z-score data for five compounds are collected here from PubChem BioAssay.

Active and inactive are the calls of the source.

For test [1], the system named is PRMT1 (protein arginine N-methyltransferase 1). Briefly: PRMT1 binders on small-molecule microarrays, primary screen, biochemical, small-molecule microarray, 635 nm fluorescence (AID 1088).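 Also: binding of Prmt1 protein to compounds spotted on small-molecule microarray slides.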 The following applies: small-molecule microarray binding, higher = more signal.
Test [2] is described as follows: yeast growth modulation, basal conditions, primary screen, YJM789 clinical isolate, OD600, 24 h (AID 1089).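 Also: growth of clinical yeast isolate S. cerevisiae YJM 789 seeded 1000 cells per well; test concentration not given here.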 The note with it: S. cerevisiae YJM789 growth, higher = more signal, called active from +8 up or from −8 down.
Test [3] in a line: fission yeast growth modulation, primary screen, strain 972, OD600, 24 h, no modulator (AID 1090).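 Also: basal condition with compound alone and no growth modifier present; test concentration not given here.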 The note with it: S. pombe 972 growth, higher = more signal, called active from +8 up or from −8 down.
Test [4] in a line: S. cerevisiae growth modulation with rapamycin, primary screen, strain BY4716, OD600, 96 h (AID 1091). Also: test concentration not given here. The following applies: higher = more signal, called active from +8 up or from −8 down.
Test [5] addresses Torsin-1A-interacting protein 2 (Homo sapiens) (UniProt Q8NFQ8). Briefly: LULL1 binders on small-molecule microarray, primary screen, cell lysate, human LULL1 lysate, 635/667 nm fluorescence (AID 1092).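 Also: probe is lysate of COS7 cells overexpressing human LULL1; score merges per-feature 667 nm fluorescence with signal-to-noise.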 The following applies: hLULL1 lysate binding, 635 nm fluorescence, higher = more signal.
Test [6] in a line: E. coli growth modulation, two-sided OD650, primary screen, E. coli filamentation project, strain DRC41, 24 h (AID 1093).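 Also: MC1000 strain lacking acrAB efflux and sulA so SOS filamentation is blocked; test concentration not given here.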 The following applies: OD650, 24 h, higher = more signal, called active from +8 up or from −8 down.
Test [7] can be described thus: small-molecule microarray binders of probe aLefty2, primary screen, biochemical, biotinylated probe, 635/667 nm fluorescence (AID 1094).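 Also: score merges spot fluorescence near 667 nm with spot signal-to-noise ratio.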 The following applies: higher = more signal.
Test [8] concerns Noggin (protein binding on small-molecule microarray). Briefly: Noggin binders on small-molecule microarray, primary screen, biochemical, 635/667 nm fluorescence (AID 1095).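 Also: score merges 667 nm feature fluorescence with signal to noise over triplicate slides.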 The note with it: 635 nm fluorescence, higher = more signal.
For test [9], the target named is Neurogenic locus notch homolog protein 3 (Homo sapiens) (UniProt Q9UM47). The test is described as follows: NOTCH3 binders on small-molecule microarray, primary screen, biochemical, 635/667 nm fluorescence (AID 1096). The following applies: NOTCH3 binding, 635 nm fluorescence, higher = more signal.
Neurogenic locus notch homolog protein 3 (Homo sapiens), sequence (Q9UM47 whole entry, looked up): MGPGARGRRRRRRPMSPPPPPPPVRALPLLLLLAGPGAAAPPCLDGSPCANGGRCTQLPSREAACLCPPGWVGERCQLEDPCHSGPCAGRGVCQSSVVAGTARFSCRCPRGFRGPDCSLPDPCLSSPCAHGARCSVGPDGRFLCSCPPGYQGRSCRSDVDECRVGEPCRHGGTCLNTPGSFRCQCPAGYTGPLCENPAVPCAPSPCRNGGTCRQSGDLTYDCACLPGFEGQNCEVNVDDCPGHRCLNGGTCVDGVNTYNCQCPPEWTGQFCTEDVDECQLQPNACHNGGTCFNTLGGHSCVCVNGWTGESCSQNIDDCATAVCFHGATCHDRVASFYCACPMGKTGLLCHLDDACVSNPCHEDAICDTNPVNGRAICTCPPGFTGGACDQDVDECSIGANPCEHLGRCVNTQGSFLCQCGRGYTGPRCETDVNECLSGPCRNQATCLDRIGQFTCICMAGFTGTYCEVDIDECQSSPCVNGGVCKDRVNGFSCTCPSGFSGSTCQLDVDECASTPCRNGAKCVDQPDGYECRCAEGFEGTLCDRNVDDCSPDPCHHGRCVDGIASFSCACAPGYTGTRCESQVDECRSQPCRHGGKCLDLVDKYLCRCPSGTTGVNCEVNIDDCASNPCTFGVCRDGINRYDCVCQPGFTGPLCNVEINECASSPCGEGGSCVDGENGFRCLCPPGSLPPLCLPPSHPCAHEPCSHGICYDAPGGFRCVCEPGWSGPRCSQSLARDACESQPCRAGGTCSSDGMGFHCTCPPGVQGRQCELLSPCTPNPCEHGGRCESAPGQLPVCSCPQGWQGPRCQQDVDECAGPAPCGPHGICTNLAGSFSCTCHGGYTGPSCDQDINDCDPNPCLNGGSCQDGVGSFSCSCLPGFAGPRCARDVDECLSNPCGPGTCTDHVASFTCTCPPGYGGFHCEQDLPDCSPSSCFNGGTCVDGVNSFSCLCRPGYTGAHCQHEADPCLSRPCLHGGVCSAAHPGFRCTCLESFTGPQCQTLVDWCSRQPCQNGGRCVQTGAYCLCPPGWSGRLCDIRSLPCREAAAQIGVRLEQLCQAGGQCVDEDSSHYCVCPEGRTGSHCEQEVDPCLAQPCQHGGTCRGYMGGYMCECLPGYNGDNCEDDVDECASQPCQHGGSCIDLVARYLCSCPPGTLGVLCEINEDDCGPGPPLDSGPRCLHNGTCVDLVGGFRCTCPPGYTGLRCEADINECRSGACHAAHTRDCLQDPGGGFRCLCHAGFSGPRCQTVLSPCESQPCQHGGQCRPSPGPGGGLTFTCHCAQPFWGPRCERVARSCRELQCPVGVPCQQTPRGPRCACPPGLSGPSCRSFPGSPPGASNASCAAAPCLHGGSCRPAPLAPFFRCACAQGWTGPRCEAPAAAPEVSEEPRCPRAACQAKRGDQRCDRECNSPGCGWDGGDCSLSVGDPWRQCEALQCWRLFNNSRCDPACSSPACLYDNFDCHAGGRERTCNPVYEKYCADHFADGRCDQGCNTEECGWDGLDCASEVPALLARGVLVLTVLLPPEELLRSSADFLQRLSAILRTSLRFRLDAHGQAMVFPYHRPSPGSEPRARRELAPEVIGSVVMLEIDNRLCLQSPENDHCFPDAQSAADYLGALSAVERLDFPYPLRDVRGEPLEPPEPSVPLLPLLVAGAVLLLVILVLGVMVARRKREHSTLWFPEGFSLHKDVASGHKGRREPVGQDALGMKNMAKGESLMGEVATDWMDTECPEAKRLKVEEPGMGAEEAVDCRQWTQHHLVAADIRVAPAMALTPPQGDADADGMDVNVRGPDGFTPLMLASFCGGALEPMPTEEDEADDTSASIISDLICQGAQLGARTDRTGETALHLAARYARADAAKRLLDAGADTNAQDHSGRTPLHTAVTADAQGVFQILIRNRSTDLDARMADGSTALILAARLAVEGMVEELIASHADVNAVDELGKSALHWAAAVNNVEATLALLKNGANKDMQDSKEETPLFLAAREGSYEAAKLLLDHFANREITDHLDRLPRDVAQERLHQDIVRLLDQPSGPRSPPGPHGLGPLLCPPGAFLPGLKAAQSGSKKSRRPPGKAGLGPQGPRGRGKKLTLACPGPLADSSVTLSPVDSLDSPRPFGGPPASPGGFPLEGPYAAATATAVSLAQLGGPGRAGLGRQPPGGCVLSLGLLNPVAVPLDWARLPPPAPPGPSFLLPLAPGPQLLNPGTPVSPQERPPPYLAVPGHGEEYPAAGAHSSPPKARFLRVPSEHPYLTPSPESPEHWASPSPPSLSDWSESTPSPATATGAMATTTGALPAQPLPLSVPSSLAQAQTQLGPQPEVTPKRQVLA
The nature of test [10]: small-molecule microarray binders of probe aEGFR, primary screen, biochemical, biotinylated probe, 635/667 nm fluorescence (AID 1097).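 Also: probe is a biotinylated anti-EGFR antibody binding compounds printed on slides; score combines fluorescence near 667 nm and signal to noise of each spot.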 The following applies: higher = more signal.
Test [11] relates to Plasmodium falciparum Sir2 (PF13_0152, Sir2A). The test is described as follows: pfSir2 binders on small-molecule microarrays, primary screen, biochemical, small-molecule microarray, 635 nm fluorescence (AID 1098).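 Also: score merges spot fluorescence intensity with its signal-to-noise ratio.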 The following applies: small-molecule microarray binding, fluorescence 635 nm; higher = more signal.
A short description of test [12]: small-molecule microarray binders of probe aDKK1, primary screen, biochemical, biotinylated probe, 635/667 nm fluorescence (AID 1099).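 Also: score merges 667nm spot fluorescence with signal to noise across triplicate slides; reference of the scale not given here.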 The following applies: higher = more signal.
The nature of test [13]: small-molecule microarray binders of probe aCHRDL2, primary screen, biochemical, biotinylated probe, 635/667 nm fluorescence (AID 1100). The note with it: higher = more signal.
Test [14] is described as follows: splicing luciferase reporter signal modulators, primary screen, spliceosome inhibition project, cell-based, HEK293, splice +/- reporter (AID 1101).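 Also: HEK293 cells carrying a splicing-competent luciferase reporter gene; test concentration not given here.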 The note with it: luminescence, 24 h, higher = more signal, called active from +8 up or from −8 down. In general terms: Reporter assays use an easily measured gene product as a stand-in for the process of interest.
Test [15] addresses Fibroblast growth factor 10 (Homo sapiens) (UniProt O15520). Briefly: FGF10 binders on small-molecule microarrays, primary screen, biochemical, small-molecule microarray, 635 nm fluorescence (AID 1102). The note with it: FGF10 binding, fluorescence 635 nm, higher = more signal.
Test [16] deals with glycogen synthase kinase-3 (GSK3A per assay name; protocol says GSK3B). The test is described as follows: GSK3 binders on small-molecule microarrays, primary screen, biochemical, small-molecule microarray, 635 nm fluorescence, GSK3A (AID 1103). Also: the record names both GSK3A and GSK3B. The following applies: small-molecule microarray binding, fluorescence 635 nm; higher = more signal.
In test [17] the target is Epidermal growth factor receptor (Homo sapiens) (UniProt P00533). Briefly: EGFR binders on small-molecule microarrays, primary screen, biochemical, small-molecule microarray, 635 nm fluorescence (AID 1104).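 Also: score merges 667 nm emission intensity with spot signal to noise over triplicate slides.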 The following applies: EGFR binding, higher = more signal.
Epidermal growth factor receptor (Homo sapiens), sequence (P00533 whole entry, looked up): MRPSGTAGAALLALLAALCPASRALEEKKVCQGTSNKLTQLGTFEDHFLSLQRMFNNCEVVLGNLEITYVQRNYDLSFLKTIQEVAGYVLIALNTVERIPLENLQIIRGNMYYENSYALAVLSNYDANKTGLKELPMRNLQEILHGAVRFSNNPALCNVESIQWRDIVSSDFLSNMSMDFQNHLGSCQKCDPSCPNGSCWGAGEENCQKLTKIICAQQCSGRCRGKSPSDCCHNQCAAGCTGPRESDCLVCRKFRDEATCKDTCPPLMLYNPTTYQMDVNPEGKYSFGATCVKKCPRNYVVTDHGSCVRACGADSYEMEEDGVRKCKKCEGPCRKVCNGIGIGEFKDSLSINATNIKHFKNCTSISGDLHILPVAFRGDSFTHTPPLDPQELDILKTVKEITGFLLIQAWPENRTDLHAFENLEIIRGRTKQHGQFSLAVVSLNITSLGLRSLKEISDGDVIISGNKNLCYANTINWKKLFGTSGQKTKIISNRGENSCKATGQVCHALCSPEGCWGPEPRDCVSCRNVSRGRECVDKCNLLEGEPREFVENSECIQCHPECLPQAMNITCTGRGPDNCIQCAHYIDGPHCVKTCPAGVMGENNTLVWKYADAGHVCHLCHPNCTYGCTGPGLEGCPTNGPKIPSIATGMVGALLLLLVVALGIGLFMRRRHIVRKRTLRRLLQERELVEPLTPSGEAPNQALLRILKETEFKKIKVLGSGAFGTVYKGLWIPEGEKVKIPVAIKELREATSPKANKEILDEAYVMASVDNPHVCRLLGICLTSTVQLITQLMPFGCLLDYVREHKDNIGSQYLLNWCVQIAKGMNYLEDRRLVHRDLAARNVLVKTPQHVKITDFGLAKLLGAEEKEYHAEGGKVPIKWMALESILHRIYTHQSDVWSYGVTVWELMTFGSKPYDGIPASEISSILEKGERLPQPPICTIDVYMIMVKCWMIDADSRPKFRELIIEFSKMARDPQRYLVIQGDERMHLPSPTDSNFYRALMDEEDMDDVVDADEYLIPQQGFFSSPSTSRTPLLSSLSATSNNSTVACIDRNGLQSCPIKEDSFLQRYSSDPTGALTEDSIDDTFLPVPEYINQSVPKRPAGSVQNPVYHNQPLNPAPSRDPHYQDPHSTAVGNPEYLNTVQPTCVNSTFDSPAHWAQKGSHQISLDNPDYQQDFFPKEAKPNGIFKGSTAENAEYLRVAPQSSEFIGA
In test [18] the target is Follistatin-related protein 3 (Homo sapiens) (UniProt O95633). The test is described as follows: FSTL3 binders on small-molecule microarrays, primary screen, biochemical, small-molecule microarray, 635 nm fluorescence (AID 1105).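 Also: score merges emission near 667 nm and signal to noise per printed spot across three slides.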 The following applies: FSTL3 binding, higher = more signal.
Follistatin-related protein 3 (Homo sapiens), sequence (O95633 whole entry, looked up): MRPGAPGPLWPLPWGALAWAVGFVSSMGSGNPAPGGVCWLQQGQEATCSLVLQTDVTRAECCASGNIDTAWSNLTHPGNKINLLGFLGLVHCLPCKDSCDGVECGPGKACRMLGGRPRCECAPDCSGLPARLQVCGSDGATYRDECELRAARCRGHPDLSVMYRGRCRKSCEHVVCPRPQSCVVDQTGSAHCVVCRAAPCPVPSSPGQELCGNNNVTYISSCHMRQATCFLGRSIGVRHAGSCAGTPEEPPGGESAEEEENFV
The target in test [19] is Dickkopf-related protein 1 (Homo sapiens) (UniProt O94907). Briefly: DKK1 binders on small-molecule microarrays, primary screen, biochemical, small-molecule microarray, 635 nm fluorescence scan (AID 1106).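 Also: score merges emission near 667 nm with signal to noise over three replicate slides.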 The note with it: DKK1 binding, higher = more signal.
Dickkopf-related protein 1 (Homo sapiens), sequence (O94907 whole entry, looked up): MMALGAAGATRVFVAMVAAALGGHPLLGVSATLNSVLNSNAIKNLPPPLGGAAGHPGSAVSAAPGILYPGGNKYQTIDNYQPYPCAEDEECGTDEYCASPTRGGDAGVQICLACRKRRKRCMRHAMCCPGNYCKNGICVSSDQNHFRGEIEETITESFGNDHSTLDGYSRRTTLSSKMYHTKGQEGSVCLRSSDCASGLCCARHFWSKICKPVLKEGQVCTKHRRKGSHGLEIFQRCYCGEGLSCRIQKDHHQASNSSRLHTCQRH
The subject of test [20] is Inhibin beta A chain (activin A). The test is described as follows: INHBA (activin A) binders on microarrays, primary screen, biochemical, small-molecule microarray, 635 nm fluorescence scan (AID 1107).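 Also: mouse activin A protein probed at 4.33 µg/mL on printed slides; score merges bound-protein fluorescence near 667 nm with spot signal-to-noise.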 The note with it: small-molecule microarray binding, higher = more signal.

Fibroblast growth factor 10 (Homo sapiens), sequence (O15520 whole entry, looked up): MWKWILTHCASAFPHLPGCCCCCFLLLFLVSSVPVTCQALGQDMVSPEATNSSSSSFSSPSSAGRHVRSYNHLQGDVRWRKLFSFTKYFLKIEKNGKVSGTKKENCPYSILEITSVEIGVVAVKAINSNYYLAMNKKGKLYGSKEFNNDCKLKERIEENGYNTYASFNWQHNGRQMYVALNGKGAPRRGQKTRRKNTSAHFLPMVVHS
Torsin-1A-interacting protein 2 (Homo sapiens), sequence (Q8NFQ8 whole entry, looked up): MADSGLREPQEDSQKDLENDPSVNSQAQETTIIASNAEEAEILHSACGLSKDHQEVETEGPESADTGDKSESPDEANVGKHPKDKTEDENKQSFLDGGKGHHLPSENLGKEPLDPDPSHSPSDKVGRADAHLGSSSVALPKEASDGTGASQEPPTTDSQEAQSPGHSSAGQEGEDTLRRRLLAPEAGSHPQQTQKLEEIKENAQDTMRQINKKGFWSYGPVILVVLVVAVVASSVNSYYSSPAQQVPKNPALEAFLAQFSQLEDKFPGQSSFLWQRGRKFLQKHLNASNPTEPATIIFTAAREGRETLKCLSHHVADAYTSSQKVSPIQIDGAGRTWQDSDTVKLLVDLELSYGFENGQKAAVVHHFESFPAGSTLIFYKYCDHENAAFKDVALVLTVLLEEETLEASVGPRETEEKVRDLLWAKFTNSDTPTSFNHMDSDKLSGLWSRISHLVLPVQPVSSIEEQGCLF

On to `CC(C)[Si]1(C(C)C)O[C@@H](c2ccccc2)c2cc(C3CC3)nc(-c3ccccc3)c21`, for which the composite z-score in test [1] was 0.0587; in test [5] it was -0.332; in test [7], -0.34; in [8] it was -0.207; in test [9], 0.492; in test [10] it was -0.0304. For the same compound, the composite z-score was -0.792 in [11]; -0.276 in [12]; -0.0652 in test [13]; -0.0733 in [15]; -0.248 in test [16]; -0.337 in [17]. The composite z-score in test [18] was -0.349; in test [19], -0.568; in [20], -1.07. Further, the z-score in [2] was -0.443 (inactive); in test [3], -5.5 (inactive); in [4], -0.215 (inactive); in test [6], -0.867 (inactive); in test [14], -0.613 (inactive).
Turning to `O=C1CCCC=C1C(O)CCOCc1ccccc1` (stereo not given), the composite z-score was -0.195 in [1]; -1.08 in test [5]; -0.224 in test [7]; 0.355 in test [8]; -0.834 in test [9]; -0.0828 in test [10]. Moreover, the composite z-score in test [11] is 0.265; in test [12], -0.229; in [13], -0.513; in test [15], 0.154; in [16], -0.391; in test [17], 0.255. The composite z-score in test [18] is -0.0207; in test [19], 0.428; in test [20] it was 0.13. Besides, the z-score in test [2] was -0.385 (inactive); in test [3], -0.82 (inactive); in [4] it was -1.15 (inactive); in test [6], -0.546 (inactive); in test [14], 0.322 (inactive).
For the compound `COc1ccc(OC[C@H]2Cc3c(-c4ccccc4)nc4c(c3CO2)CN(CCOc2ccccc2)CC4)cc1`, the composite z-score in [1] stood at 1.53; in test [5] it was 1.32; in [7], 0.0534; in test [8], 0.476; in test [9], 1.1; in test [10] it was 0.03. Besides, the composite z-score in test [11] was 1.07; in test [12] it was 0.521; in test [13], -0.233; in test [15] it was 0.883; in test [16], 0.94; in test [17], 0.487. Moreover, the composite z-score in [18] is 1.03; in test [19] it was 0.85; in test [20], 0.726. Further, the z-score in test [2] is -0.721 (inactive); in test [3], -2.44 (inactive); in test [4] it was -0.42 (inactive); in test [6], 0.258 (inactive); in test [14], -1.47 (inactive).
As for `O=C1O[C@@H](c2ccccc2)[C@@H](c2ccccc2)N2[C@@H](c3ccc(O)cc3)[C@]3(C(=O)Nc4ccccc43)[C@@H](C(=O)O)[C@H]12`, the composite z-score was 1.24 in test [1]; 2.45 in test [5]; -0.0753 in [7]; -0.335 in [8]; 0.166 in [9]; -0.041 in test [10]. Moreover, the composite z-score in test [11] was 1.1; in test [12], 0.74; in test [13], 0.91; in test [15] it was -0.0962; in [16], 0.536; in [17] it was -0.111. Also, the composite z-score in test [18] was -0.0238; in test [19], -0.465; in [20], 0.385. Further, the z-score is 0.462 (inactive) in test [2]; -0.253 (inactive) in [3]; -0.408 (inactive) in [4]; 1.14 (inactive) in [6]; 0.451 (inactive) in test [14].
In the case of `CN1C(=O)[C@@]2(CCC(=O)OC(C)(C)C)N=C(c3ccc(OCCCO)cc3)O[C@H]2c2ccccc21`, the composite z-score in test [1] was 1.54; in test [5], 2.82; in [7], 0.0112; in test [8] it was 0.747; in test [9], 0.736; in test [10], -0.168. The composite z-score in test [11] was found to be 1.26; in test [12], 0.0179; in [13], 0.457; in test [15] it was 0.788; in test [16], 1.33; in test [17], 0.181. For the same compound, the composite z-score in test [18] is 0.529; in [19], -0.0485; in test [20], 1.03. Further, the z-score is -1.08 (inactive) in test [2]; -2.19 (inactive) in [3]; 0.0793 (inactive) in test [4]; 1.43 (inactive) in test [6]; -0.0334 (inactive) in test [14].
